This is one part of a sample in which hits are shown more often than they occur.
Tg IFNy HTS: T. gondii growth inhibition under IFN-gamma | Toxoplasma gondii growth in IFN-gamma-treated host cells; hits give low values | hit rate 3.8% among 69,000 | activity change, negative = inhibition, % (concentration not given with the values); in the data active = activity change below about -70%, passing the limit was not always enough;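 also: host cells are HeLa cells infected with Toxoplasma gondii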
Numbers stand for hits; – = inactive.

SMILES | Tg IFNy HTS
COc1cc(-c2cccc(-n3cccn3)c2)ccc1NC(C)=O | –
CN(CCC(=O)N(C)C1Cc2ccccc2C1)C1CCS(=O)(=O)C1 (stereo unspecified) | –
Cc1nnsc1C(=O)N1C2CCC1CC(O)(Cn1c(C)cc3ccncc31)C2 (stereo unspecified) | –
CCOc1ccc(-c2nc(CSc3nc4c(=O)[nH]c(C)nc4n3C)c(C)o2)cc1OC | –
C/C(=N\N=C1\NC(=O)C(CC(=O)Nc2ccc(Cl)cc2)S1)c1ccco1 (stereo unspecified) | –
CC(Cn1cc(Cl)cn1)c1cc(=O)[nH]c(NCC2COc3ccccc3O2)n1 (stereo unspecified) | –
COc1cc(C(F)(F)F)cc(C(F)(F)F)c1C(N)=O | –
C=CCN1CC[C@@]2(CN(Cc3nccn3C)C[C@H]2c2ccccc2)C1=O | –
CSCCNC(=O)Nc1ccc(Cl)cc1 | –
Cc1cc(N2CCCN(Cc3cc(-c4ccccc4)no3)CC2)ccn1 | –
CC(=O)N1CCc2c(nc(C)nc2NCCCSc2nnc(C)s2)C1 | –
CC(Cc1cn(CCCn2ccnc2)nn1)c1ccccc1 (stereo unspecified) | –
COc1ccc(Cl)cc1NC(=O)Cn1ncc2c(N3CCCC3)ncnc21 | -81
O=C(c1cn[nH]c1-c1ccccc1F)N1CCC2(CCCO2)CC1 | –
COc1ccc(S(=O)(=O)N(C)C[C@@H]2OCCCC[C@H](C)Oc3ccc(NC(=O)Cc4ccccc4)cc3C(=O)N([C@H](C)CO)C[C@H]2C)cc1 | –
CC1=C(C(=O)NCCCN2CC(C)CC(C)C2)C2(CCCCC2)OC1=O (stereo unspecified) | -80
Cc1cc(N2CC(c3ccccn3)C2)nc(-c2ccccc2O)n1 | –
COc1ccccc1NC(=O)CCCCCN1C(=O)c2cccc3cccc(c23)C1=O | –
CCn1c(C2CCN(C(=O)c3cc(-c4ccccc4)on3)CC2)nn(C)c1=O | –
CC1CCN(c2ncnc3c2cnn3CC(=O)NCc2ccccc2Cl)CC1 | -95
COc1ccc(CN(CCN(C)C)c2ccccn2)cc1 | –
c1coc(-c2nc(NCC3Cc4ccccc4O3)ncc2-c2ccncc2)c1 (stereo unspecified) | –
CC(=O)N1CCN(C(=O)C(=O)NCCc2sc(-c3ccccc3)nc2C)CC1 | –
Cn1cccc1C(=O)NCc1cn2c(n1)CN(Cc1cccs1)CC2 | –
Cn1nccc1-c1nc2c(cc1C(=O)O)CCNCC2 | –
SMILES | Tg IFNy HTS
COc1ccccc1-c1ccc(CNCC2(c3cccc(F)c3)CCOCC2)cc1 | –
CC1(C)CNC(=O)c2nc(CC3=CCCCC3)[nH]c2C1 | –
CCOC(=O)CC1CCCCN1Cc1cc(-c2ccccn2)no1 (stereo unspecified) | –
CCCN(C)C[C@@H]1Oc2cc(/C=C/c3ccccc3)ccc2S(=O)(=O)N([C@@H](C)CO)C[C@H]1C | -91
COc1ccc(-n2cccn2)c(CN2CCCCC2c2ccccn2)c1 (stereo unspecified) | -85.2
Cc1nc(COC[C@@H]2CCC3C(CCN3C(N)=O)O2)cs1 (stereo partly specified) | –
CCO[C@@H]1CCN(C(=O)C(C)C)[C@@H]2CCO[C@H]21 | –
CC(CC(=O)N1CCC(c2ncc(Cl)cc2S(C)(=O)=O)CC1)n1cncn1 (stereo unspecified) | –
Cc1c(C(=O)N2CCCCC2)oc2ccc3c(c12)C(O)CC1(CCCCC1)O3 (stereo unspecified) | -112
C=CCn1c(=O)c(C(=O)Nc2ccccc2Cl)c(O)c2ccccc21 | –
Cc1cc(-c2onc(C)c2C(=O)Oc2ccc(Cl)cc2)no1 | –
Cn1ccnc1CN1CCC2(CC(=O)N(c3ccc(C#N)cc3)C2)C1 (stereo unspecified) | –
Cc1nc(-c2ccccc2)sc1CCNC(=O)c1ccc(Cl)cc1 | –
Cc1ccccc1-c1ccc2c(c1)O[C@H](CN(C)C(=O)Nc1ccc(C(F)(F)F)cc1)[C@H](C)CN([C@H](C)CO)S2(=O)=O | –
CNC(=O)c1sc2ccccc2c1CC1CCCN1C(=O)COc1ccccc1OC (stereo unspecified) | –
COc1ncc(-c2cc(NCCN(C)C)nc3[nH]ccc23)c(OC)n1 | –
Cc1c(-c2ccccc2)n[nH]c1C(=O)N1CCC(c2ccccc2C(=O)O)C1 (stereo unspecified) | –
Cc1ccccc1C(=O)O/N=C1\C(=O)c2ccccc2-c2ccccc21 | -85.9
COc1cc(Nc2nc(SCc3ccc(C(C)(C)C)cc3)nc3ccccc23)cc(OC)c1 | –
CCc1nc([C@H]2CN(C)C[C@@H]2C(=O)NCc2ccccn2)c(C)[nH]1 | –
CN(C)CCN1C(=O)CO[C@H]2CN(C(=O)NCc3cccnc3)C[C@@H]21 | –
CCS(=O)(=O)N1CCC2(CCC2NC(=O)c2cnccn2)CC1 (stereo unspecified) | –
CC(C)NCC(O)COc1cccc2ccccc12 (stereo unspecified) | –
CN1C(=O)N(Cc2cccnc2)C(=O)C12CCN(Cc1cnc(-c3ccccc3)s1)CC2 | –
Fc1cccc(-c2ncnc3c2CCN(c2ncccn2)CC3)c1 | –
SMILES | Tg IFNy HTS
COC(=O)c1noc(C)c1-c1ccn[nH]1 | –
Cn1cnc2c(N3CCCC3)nc(C3CCN(S(C)(=O)=O)CC3)cc21 | –
Cc1cccc(NC(=O)N2CCC3(CC2)CC(CC(=O)NC2CC2)c2ccccc2O3)c1 (stereo unspecified) | –
CCN1C(=O)CCc2cc(NS(=O)(=O)c3ccc4c(c3)OCCO4)ccc21 | –
CO[C@@H]1CN(C)C(=O)c2cc(NC(=O)c3ccc(Oc4ccccc4)cc3)ccc2OC[C@@H](C)NC[C@H]1C | -119
Cn1ccc(C(=O)N2CCCC3(CC(Oc4cccnc4)CO3)C2)n1 (stereo unspecified) | –
Cc1ccc(C(NC(=O)c2cc(CN3CCOCC3)c(C)o2)c2ccncc2)cc1C (stereo unspecified) | –
CC(=O)NC1(c2ccccc2F)CCN(Cc2oc3ccc(C)cc3c2C)CC1 | –
Cc1ccc(-c2nc3cnccn3c2NCc2ccco2)s1 | –
O=C(Nc1c(C(=O)N2CCCC2)[nH]c2ccccc12)c1ccc(Cl)cc1 | –
Nc1cc(-c2cn[nH]c2C2CCCN(S(=O)(=O)c3ccccc3)C2)ccn1 (stereo unspecified) | –
CCS(=O)(=O)N1CC[C@@]2(c3ccccc3)CN(C(=O)N(C)C)CC2C1 (stereo partly specified) | –
COc1ccc(S(=O)(=O)N2CCC3(CC2)Nc2cc(F)ccc2-n2cccc23)cc1OC | –
Cc1c(-c2nnnn2-c2ccc(F)cc2)cnc2cc3c(cc12)OCO3 | –
Cc1ccc2c(CC(=O)NCCC3CN(C)CCO3)coc2c1 (stereo unspecified) | –
Cc1ccc(S(=O)(=O)N2CCC3(CCCN(Cc4c(C)noc4C)C3)C2)cc1 (stereo unspecified) | –
CN(Cc1ccccc1CN1CCCC1)C(=O)c1c[nH]c(=O)[nH]1 | –
COc1ccc(S(=O)(=O)N2CCc3c([nH]c4ccccc34)C2c2cc(F)ccc2F)cc1 (stereo unspecified) | –
CCOCc1nnc2n1CCN(Cc1c(C)noc1C)CC2 | –
O=C(C[C@@H]1COC[C@@H]2CN(C(=O)c3ccoc3)C[C@@H]21)N1CCOCC1 | –
CCN1CCN(Cc2ccc(Nc3ncc(F)c(-c4cc(F)c5nc(C)n(C(C)C)c5c4)n3)nc2)CC1 | -78
CC(C)NC(=O)N1CC[C@@H]2[C@H]1c1cc(-c3ccc(F)cc3)ccc1N(C)[C@@H]2CO | –
O=C1CC(c2cccnc2)C2(CCN(C(=O)c3ccoc3)CC2)N1 (stereo unspecified) | –
CCOC1COC2(CCN(S(=O)(=O)C3CC3)CC2)C1 (stereo unspecified) | –
CC(C)n1c2ccccc2c2c1cc(C(=O)N1CCC(N(C)C)CC1)n2-c1ncccn1 | –
SMILES | Tg IFNy HTS
CCN(CC)c1ncnc2c1cnn2CC(=O)NCc1cccc(C(F)(F)F)c1 | –
COc1ccc2[nH]cc(CCNc3ccc(S(=O)(=O)C(C)C)nn3)c2c1 | -112.6
Cc1nc(-c2ccc(F)cc2)sc1-c1ccc(SCc2cccc3ccccc23)nn1 | –
CCCN1C(=O)CCc2cc(C(=O)N3CCOCC3)ccc21 | –
c1ccc(CNc2nc(NCc3ccccc3)c3ccccc3n2)cc1 | -108
OC1C[C@H]2CC[C@@H](C1)N2c1nc(-c2cccnc2)nc2c1CNC2 (stereo partly specified) | –
Cc1cc(C)n(CC2(CNC(=O)c3ccc(=O)n(C)c3)CC2)n1 | –
